Assay outcomes (PubChem BioAssay)
Sampled rows, rich in hits. Any-hit rate of the full collection: about 21%.
Pf growth 48h: inhibits P. falciparum growth in the first generation, 48 h. P. falciparum luciferase growth in erythrocytes, 48 h. Potency, µM (highest dose often 28.7 µM), for inactives: at the top dose activity change, negative = inhibition, most hits filed as inhibitors. hit rate 5.9% among 310,000; further: potency means the concentration at half of the fitted maximal effect; on the % scale 0 is the no-effect control and ±100 the full control effect
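Parasite viability was followed by luminescence of a genomically integrated firefly luciferase. Cultures held 0.1% parasitemia at 2% hematocrit (final), incubated under 5% CO2 at 37 C.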
HCV inhibitor: inhibitors of hepatitis C virus infection. Huh7.5.1 HCVcc-Cre infection, luciferase reporter, 44 h. Potency, µM (highest dose often 41.8 µM), for inactives: at the highest dose activity change, negative = inhibition, usual class: inhibitors. hit rate 3.4% among 340,000. AID 651820; further: potency means the concentration at half of the fitted maximal effect; on the % scale 0 is the no-effect control and ±100 the full control effect
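Infectious HCV cell culture screen: compound-treated cells (1,000/well, pre-plated 4 h) are infected with HCVcc-Cre at roughly 0.5 moi and grown 44 h. Infection is quantified by luciferase signal after 15 min substrate incubation at room temperature.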
AMA1-RON2 inh: disrupts binding of P. falciparum AMA1 to RON2; hit rate 0.2% among 360,000; AlphaScreen AMA1-biotinylated RON2 peptide binding; Potency, µM (doses to about 58.2 µM), for inactives: at the highest dose activity change, negative = inhibition, usual class: inhibitors;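 further: potency means the concentration at half of the fitted maximal effect; 0% = vehicle wells and -100% = peptide control; nearly all actives have a fitted effect of over 45% in size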
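AMA1 (3D7) with his tag at 25 nM final met compounds first, then biotinylated RON2 peptide at 25 nM; detection used donor plus acceptor beads, 10 µg/mL apiece, read by AlphaScreen after 30 min at room temperature.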
Shiga toxin inh: blocks Shiga toxin action in Vero cells | Vero cells, Shiga toxin protein synthesis inhibition reporter | hit rate 9.2% among 290,000 | AID 2315 | inhibition, % at 38.7 µM; in the data active means inhibition mostly above about 28%, no sharp cut-off; inactive means mostly below about 43%; further: 0% is about no effect
CHX counter: affects cycloheximide protein synthesis inhibition readout, counter-screen | cell reporter, cycloheximide protein synthesis inhibition counterscreen | max response, % | hit rate 12% among 300,000; in the data active means max response mostly above about 13%, no sharp cut-off; inactive means mostly below about 14%; further: read at 38.3 µM for the half of the compounds with a filed dose; 0% is about no effect
Pf growth 96h: P. falciparum growth inhibition at 96 hours | P. falciparum luciferase reporter growth, 96 h | hit rate 6.9% among 320,000 | Potency, µM (top dose mostly 28.7 µM), without a hit: at the top dose activity change, negative = inhibition, most hits filed as inhibitors | AID 504834; further: potency means the concentration at half of the fitted maximal effect; on the % scale 0 is the no-effect control and ±100 the full control effect
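Erythrocytes infected with luciferase-expressing P. falciparum were dispensed at 2% hematocrit and 0.05% parasitemia (final), then incubated with compounds 96 hours at 37 C in 5% CO2. Luminescence after detection reagent addition reported growth.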
An asterisk follows results filed as active; [ ] = another dose, or the depositor's remark. Unless noted, the call rests on the fitted dose curve; in most records, active means well fitted curve in the direction sought with a large enough effect; inconclusive means small, poorly fitted or top-dose-only effect, or another doubt; inactive means no such curve, though single readings can be large; an effect the other way counts as inactive or inconclusive.

Results for CC1(C)N(O)C2CCCCC2N1O (stereo not given) ?
Pf growth 48h: 0.037µM*; HCV inhibitor: 20.4%; AMA1-RON2 inh: 25.8%; Shiga toxin inh: 17.3; CHX counter: 12.6; Pf growth 96h: inconclusive

How did COc1ccc(-c2nsc(C(=O)N(c3ccc(F)cc3)C(C(=O)NC3CCCC3)c3ccc(OC)cc3)c2N)cc1 (stereo not given) do in these assays?
Pf growth 48h: 2.62µM*; HCV inhibitor: 4.6%; AMA1-RON2 inh: -13.9%; Shiga toxin inh: -1.9; CHX counter: -5.8

How did Nc1ncnc2c1ncn2-c1ccccc1Cl do in these assays?
HCV inhibitor: 15.5%; AMA1-RON2 inh: -2.1%

What do the screens show for `COC(=O)C1=C(C)NC2=C(C(=O)CC(c3cccs3)C2)C1c1ccsc1` (stereo not given)?
Pf growth 48h: 0.0%; HCV inhibitor: -2.0%; AMA1-RON2 inh: -0.2%; Shiga toxin inh: -11.3; CHX counter: -7.8; Pf growth 96h: 34.5%

How did O=C(Cn1cnc2c(OCc3ccccc3)ncnc21)NCCCN1CCCC1=O do in these assays?
HCV inhibitor: 0.562µM*; AMA1-RON2 inh: 6.7%

Results for CC1(O)C[C@]2(C)N(O)C3CCCC[C@@H]3N2O1 (stereo not given in full) ?
Pf growth 48h: inconclusive; HCV inhibitor: 5.3%; AMA1-RON2 inh: 7.7%; Shiga toxin inh: -7.6; CHX counter: -1.5; Pf growth 96h: 60.4%

What do the screens show for `O=C1CN(C(=O)COc2ccc(Br)cc2)c2ccccc2N1`?
Pf growth 48h: inconclusive; HCV inhibitor: -13.6%; AMA1-RON2 inh: -6.6%; Shiga toxin inh: 4.0; CHX counter: -1.3; Pf growth 96h: -24.6%

What do the screens show for `CCC(CO)Oc1cc(NCc2ccc(C(=O)O)cc2)c2ncn(C(C)C)c2c1` (stereo not given)?
HCV inhibitor: 36.0%; AMA1-RON2 inh: 30.7%

Results for CCOC(=O)c1c(NS(=O)(=O)c2ccccc2)n(CCCOC)c2nc3ccccc3nc12 ?
Pf growth 48h: 10.4µM*; HCV inhibitor: -21.7%; AMA1-RON2 inh: -12.3%; Shiga toxin inh: -2.9; CHX counter: -0.9; Pf growth 96h: 0.0%

How did CNC(=O)C(=O)NCC1OCCN1S(=O)(=O)c1ccc(C)cc1 (stereo not given) do in these assays?
Pf growth 48h: 6.6%; AMA1-RON2 inh: 6.2%; Shiga toxin inh: -29.3; CHX counter: 1.1; Pf growth 96h: 22.1%

What do the screens show for `CCN(CC)c1ccc(/C=N\NC(=O)c2cccc3cc[nH]c23)cc1`?
Pf growth 48h: 2.9%; HCV inhibitor: inconclusive; AMA1-RON2 inh: 31.7%; Shiga toxin inh: 43.2*; CHX counter: 31.8*; Pf growth 96h: -29.0%

How did CSCC[C@H](NC(=O)[C@@H]1CCCN1C(=O)[C@H](CCCN=C(N)N)NC(=O)[C@H](CC(C)C)NC(=O)[C@@H]1CCCN1C(=O)[C@@H](NC(=O)[C@@H](N)CCC(N)=O)C(C)C)C(=O)N[C@H](C(=O)N[C@@H](Cc1ccc(O)cc1)C(=O)N[C@@H](CCCCN)C(=O)O)[C@@H](C)O do in these assays?
Shiga toxin inh: -6.3; CHX counter: -4.7

Results for COc1cccc(C(=O)NNC(=S)NC2CCCCC2)c1 ?
Pf growth 48h: 183.9%; HCV inhibitor: 3.4%; AMA1-RON2 inh: 19.8%; Shiga toxin inh: 47.0*; CHX counter: 41.6*; Pf growth 96h: inconclusive

Results for CC1CCCC(C)N1C(=O)COC(=O)COc1ccc(C#N)cc1 (stereo not given) ?
HCV inhibitor: 22.1%; AMA1-RON2 inh: -0.5%

What do the screens show for `CCCC(=O)OC[C@@H](OC(=O)CCC)[C@@H](OC(=O)CCC)[C@H](Cn1c2nc(=O)[nH]c(=O)c-2nc2cc(C)c(C)cc21)OC(=O)CCC`?
Pf growth 48h: inconclusive; Pf growth 96h: 12µM*

What do the screens show for `O=C(CCc1nc2ccccc2c(=O)[nH]1)Nc1nnc(SCc2ccc(F)cc2)s1`?
Pf growth 48h: -14.2%; HCV inhibitor: 10.3%; AMA1-RON2 inh: 21.8%; Pf growth 96h: 12.0%

What do the screens show for `Cc1cc(C)nc(N/N=C/c2ccco2)n1`?
Pf growth 48h: 30.6%; HCV inhibitor: 3.6%; AMA1-RON2 inh: 37.2%; Shiga toxin inh: -36.3; CHX counter: -2.4

What do the screens show for `CCOC(=O)c1c(C)nc2sc3c(=O)n(-c4ccc(OC)cc4)cnc3c2c1-c1ccc(OC)cc1`?
Pf growth 48h: inconclusive; HCV inhibitor: 1.6%; AMA1-RON2 inh: -20.7%; Shiga toxin inh: -9.2; CHX counter: -2.6; Pf growth 96h: 11.7µM*

Results for N=c1c(C(=O)NCC2CCCO2)cc2c(=O)n3ccccc3nc2n1C1CCCC1 (stereo not given) ?
Pf growth 48h: -11.7%; HCV inhibitor: -24.2%; AMA1-RON2 inh: 6.0%; Shiga toxin inh: -6.8; CHX counter: -1.8; Pf growth 96h: -12.6%

What do the screens show for `Cc1cccc(NC(=S)N(C)C)c1C`?
Pf growth 48h: 35.7%; HCV inhibitor: 6.5%; AMA1-RON2 inh: 4.6%; Shiga toxin inh: 29.8*; CHX counter: -2.1; Pf growth 96h: 7.2%

Results for CCOC(=O)c1nn(-c2ccc(F)cc2)c(=O)c(C#N)c1C ?
Pf growth 48h: -3.5%; HCV inhibitor: 1.0%; AMA1-RON2 inh: -15.2%; CHX counter: -4.8; Pf growth 96h: inconclusive

What do the screens show for `Cc1ccnc(NC(=O)c2sc3ccccc3c2Cl)c1`?
Pf growth 48h: 165.1%; HCV inhibitor: -7.2%; AMA1-RON2 inh: -10.2%; Shiga toxin inh: 89.2*; CHX counter: 42.2*; Pf growth 96h: 11.9%

How did CC(C)OC(=O)c1c2nc3ccccc3nc2n2c1[nH]c(=O)c1ccccc12 do in these assays?
Pf growth 48h: 0.2%; HCV inhibitor: 6.0%; Shiga toxin inh: -8.2; CHX counter: -2.9; Pf growth 96h: 6.57µM*

What do the screens show for `O=c1[nH]c(=O)n([C@@H]2C[C@H](O)[C@H](CO)O2)cc1I`?
Pf growth 48h: -3.4%[12.8 µM]; Pf growth 96h: -7.3%[12.8 µM]

What do the screens show for `O=C1c2ccccc2C(=O)N1CCC#Cc1ccc2cc(CCO)oc(=O)c2c1`?
Pf growth 48h: 11.6%; HCV inhibitor: 3.4%; AMA1-RON2 inh: 9.8%; Pf growth 96h: 22.1%

What do the screens show for `O=C(CSc1nnc(CNC(=O)c2ccco2)o1)Nc1ccc(Br)cc1`?
Pf growth 48h: 30.1%; HCV inhibitor: -5.0%; AMA1-RON2 inh: 7.0%; Shiga toxin inh: -3.4; CHX counter: 15.3; Pf growth 96h: -10.0%

Results for Clc1ccc(CS[C@@H](Cn2ccnc2)c2ccc(Cl)cc2Cl)cc1 ?
Pf growth 48h: 5.1µM*; Pf growth 96h: 2.28µM*

What do the screens show for `COc1cccc(-c2nc3ccccc3s2)c1O`?
Pf growth 48h: 165.0%; HCV inhibitor: inconclusive; AMA1-RON2 inh: -2.7%; Shiga toxin inh: 64.3; CHX counter: 27.3*; Pf growth 96h: 9.3%

What do the screens show for `O=C(NCCCN1CCCC1=O)C(=O)NCC1OCCCN1S(=O)(=O)c1ccccc1` (stereo not given)?
AMA1-RON2 inh: 1.5%
